In PubChem BioAssay (Tox21) one finds Potency data, which are given here for 8 molecules.

The structures appear in SMILES notation. Records with an inconclusive call do not appear. Calls of active or inactive are those of the source. Unless noted, calls come from the whole dose curve.

A short description of assay [1]: Nuclear factor erythroid 2-related factor 2/antioxidant responsive element (Nrf2/ARE) small molecule agonists: qHTS cell viability counter screen in human keratinocytes (AID 1919968; active = well fitted curve in the direction sought with a large enough effect in the repeat runs; an effect the other way counts as inactive or inconclusive; note: nearly all actives have a fitted effect of over 55% in size). An outline of the steps:
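Stably transfected HaCaT (KeratinoSens), 1,500/well. Test agents in DMSO were applied for 23 h, 37 C/5% CO2. CellTiter-Fluor was incubated 1 h before the fluorescence read.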
(In general: Quantitative high-throughput screening tests each substance at several concentrations.)

A short description of assay [2]: Nuclear factor erythroid 2-related factor 2/antioxidant responsive element (Nrf2/ARE) small molecule agonists: luciferase reporter gene qHTS assay in human keratinocytes (AID 1919969). Note: nearly all actives have a fitted effect of over 35% in size. Note: potency is the fitted concentration of half-maximal effect. On the technique in general: In a reporter assay the amount or activity of a reporter protein is the signal.
The target in assay [3] is Gonadotropin-releasing hormone receptor (Homo sapiens) (UniProt P30968). Nature of the assay: Human gonadotropin-releasing hormone receptor (GnRHR) small molecule agonists, calcium flux assay in GnRHR-HEK293 cells (AID 1920063). Note: nearly all actives have a fitted effect of over 35% in size. The procedure, abridged: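 Stable human GnRHR HEK293 line. 18 h plating, then calcium dye for 1 h at 37 C. Agonist-mode compound addition from DMSO stocks; fluorescence monitored 3 min.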
Gonadotropin-releasing hormone receptor (Homo sapiens), sequence (P30968 whole entry, looked up): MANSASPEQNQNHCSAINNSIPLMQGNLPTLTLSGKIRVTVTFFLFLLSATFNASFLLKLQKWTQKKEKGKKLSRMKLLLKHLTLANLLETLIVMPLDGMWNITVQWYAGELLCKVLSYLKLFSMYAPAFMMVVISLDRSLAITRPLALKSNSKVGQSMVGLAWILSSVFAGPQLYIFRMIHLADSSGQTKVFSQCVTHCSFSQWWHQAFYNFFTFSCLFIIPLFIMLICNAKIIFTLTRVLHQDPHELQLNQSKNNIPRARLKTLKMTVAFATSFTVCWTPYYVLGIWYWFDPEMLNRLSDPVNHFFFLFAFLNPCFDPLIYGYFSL

Assay [4] deals with KiSS-1 receptor (Homo sapiens) (UniProt Q969F8). Briefly: Human kisspeptin (KISS1R) small molecule agonists, calcium flux assay in KISS1R-HEK293 cells (AID 1920064; active = well fitted curve in the direction sought with a large enough effect in the repeat runs; an effect the other way counts as inactive or inconclusive). The procedure, abridged:
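After overnight (18 h) culture at 37 C/5% CO2, human KISS1R-HEK293 cells received calcium dye for 1 h, then test compound; emission at 540 nm (excitation 480 nm) was tracked for 3 min.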
Background: Calcium flux is commonly read through the fluorescence of an indicator in the cells.

The nature of assay [5]: p53 small molecule agonists, cell-based qHTS assay with rat liver microsomes (AID 1963578). The procedure, abridged: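 p53RE-bla cells, 4,000/well, pre-incubated 5 h, then given compounds plus rat liver microsomes (0.5 mg/mL final) and NADPH (0.5 mg/mL final). Incubation 16 h at 37 C; beta-lactamase reporter read by LiveBLAzer fluorescence after 2 h at room temperature.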

Assay [6] can be described thus: p53 small molecule agonists, cell-based qHTS assay with human liver microsomes: qHTS cell viability counter screen (AID 1963579). Note: nearly all actives have a fitted effect of over 45% in size. An outline of the steps: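 p53RE-bla cells, 4,000/well, dosed 5 hours after plating, with human liver microsomes (0.5 mg/mL final) plus NADPH (0.5 mg/mL final), 16 hours at 37 C. Viability read as CellTiter-Glo luminescence after 30 min at room temperature.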

The nature of assay [7]: p53 small molecule agonists, cell-based qHTS assay with rat liver microsomes: qHTS cell viability counter screen (AID 1963580). Note: nearly all actives have a fitted effect of over 45% in size. The procedure, abridged:
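Luminescent ATP readout (CellTiter-Glo, 30 min at room temperature) reports viability of p53RE-bla HCT-116 cells after 16 h at 37 C with test compounds under metabolic activation by rat liver microsomes and NADPH at 0.5 mg/mL final each.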

The nature of assay [8]: p53 small molecule agonists, cell-based qHTS assay: qHTS cell viability counter screen (AID 1963581). Note: nearly all actives have a fitted effect of over 45% in size. An outline of the steps:
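qHTS counter screen: 16 h compound exposure at 37 C of p53RE-bla HCT-116 cells (4,000 per well, seeded 5 h prior), cell viability by ATP luminescence.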

The nature of assay [9]: p53 small molecule agonists, cell-based qHTS assay (AID 1963582; active = well fitted activation curve with a large enough effect in the signal ratio in the repeat runs, not every such curve was filed as active; the % refers to the signal ratio). The procedure, abridged:
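Measured: fluorescence from cleaved LiveBLAzer substrate. System: p53RE-bla cells, 16 h compound treatment at 37 C, 2 h substrate step at room temperature.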

The target in assay [10] is 5-hydroxytryptamine receptor 2A (Homo sapiens) (UniProt P28223). Briefly: 5-hydroxytryptamine receptor 2A (HTR2A) small molecule antagonists, cell-based qHTS assay (AID 1963586). Note: nearly all actives have a fitted effect of over 45% in size. An outline of the steps:
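CHO cells stably expressing human HTR2A were plated for 18 h at 37 C, then loaded with calcium dye for 1 h. Compounds were preincubated 5 min at room temperature before DOI (4 nM solution) was added. Kinetic fluorescence was read for 3 min.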

For assay [11] the target is unchanged. Nature of the assay: 5-hydroxytryptamine receptor 2A (HTR2A) small molecule agonists, cell-based qHTS assay (AID 1963587). Note: nearly all actives have a fitted effect of over 30% in size. An outline of the steps:
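HTR2A-CHO cells, plated 18 h at 37 C/5% CO2, dye-loaded 1 h at 37 C; compounds in DMSO added by pin tool (agonist mode). Intracellular calcium flux read as kinetic fluorescence on FDSS over 2 min at 1 s intervals.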

Assay [12] concerns the target Muscarinic acetylcholine receptor M1 (Homo sapiens) (UniProt P11229). Nature of the assay: Cholinergic receptor muscarinic 1 (CHRM1) small molecule antagonists, cell-based qHTS assay (AID 1963588). Note: nearly all actives have a fitted effect of over 40% in size. Note: potency is the fitted concentration of half-maximal effect. An outline of the steps:
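Compounds were tested at 15 concentrations in three independent runs. Dye-loaded CHRM1-CHO cells were exposed 5 min at room temperature before stimulation by acetylcholine added at 50nM. Intracellular calcium was read kinetically on FDSS for 3 min.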

Assay [13] shares this target. Briefly: Cholinergic receptor muscarinic 1 (CHRM1) small molecule agonists, cell-based qHTS assay (AID 1963589). Note: nearly all actives have a fitted effect of over 35% in size. An outline of the steps:
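Kinetic fluorescence (1 s intervals) of calcium-sensitive dye in human M1 CHO cells after compound addition; cells pre-incubated 18 h at 37 C/5% CO2 and dye-loaded 1 h.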

Assay [14] can be described thus: cAMP Responsive Elements (CRE) small molecule agonists, cell-based qHTS assay (AID 1963590). An outline of the steps:
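Test agents in DMSO were incubated 3 h at 37 C/5% CO2 with CRE-bla HEK 293T cells seeded 18 h earlier; LiveBLAzer B/G FRET substrate was added and read after 2 h at room temperature.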

The nature of assay [15]: cAMP Responsive Elements (CRE) small molecule antagonists, cell-based qHTS assay (AID 1963591; active = well fitted inhibition curve with a large enough effect in the signal ratio in the repeat runs, not every such curve was filed as active; the % refers to the signal ratio). The procedure, abridged:
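Reporter line CRE-bla HEK 293T in dialyzed-FBS DMEM; cells preincubated 18 h, treated 3 h with compound plus NKH477 (0.25 uM final); LiveBLAzer FRET, 2 h RT.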

The target in assay [16] is Beta-2 adrenergic receptor (Homo sapiens) (UniProt P07550). Nature of the assay: Adrenergic beta2 receptor (ADRB2) small molecule antagonists, cell-based qHTS assay (AID 1963592). Note: series mostly up to about 92 µM; nearly all actives have a fitted effect of over 50% in size. The procedure, abridged: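 Assay format: CHO-ADRB2 cells, 18-20hr seeding at 37C/5% CO2, then compound plus 1nM isoproterenol agonist mix for 0.5hr RT. Homogeneous time-resolved fluorescence cAMP detection after 1hr, expressed as 665/615 nm ratio.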
Beta-2 adrenergic receptor (Homo sapiens), sequence (P07550 whole entry, looked up): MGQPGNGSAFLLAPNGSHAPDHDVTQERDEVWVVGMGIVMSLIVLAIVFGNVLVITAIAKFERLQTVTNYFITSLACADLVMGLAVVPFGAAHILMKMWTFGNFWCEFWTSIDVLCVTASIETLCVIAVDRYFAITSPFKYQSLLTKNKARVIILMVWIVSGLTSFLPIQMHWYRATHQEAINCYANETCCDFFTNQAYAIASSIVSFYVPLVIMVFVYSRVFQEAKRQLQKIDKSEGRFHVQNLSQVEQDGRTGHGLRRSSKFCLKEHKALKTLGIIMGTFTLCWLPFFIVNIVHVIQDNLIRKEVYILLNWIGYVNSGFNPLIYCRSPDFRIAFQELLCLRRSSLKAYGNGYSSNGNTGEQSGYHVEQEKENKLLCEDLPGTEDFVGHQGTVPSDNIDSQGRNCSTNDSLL

The target in assay [17] is D(2) dopamine receptor (Homo sapiens) (UniProt P14416). Briefly: Dopamine D2 receptor (DRD2) small molecule agonists, cell-based qHTS assay (AID 1963594). Note: nearly all actives have a fitted effect of over 35% in size. The procedure, abridged:
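HEK293 cells stably expressing DRD2 were cultured 24 h at 37 C, then given Ro20-1724 (0.1 mM final) and compounds for 10 min at room temperature. NKH477 (200nM) was then added for 30 min. cAMP was read by HTRF.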

Assay [18] shares this target. Briefly: Dopamine D2 receptor (DRD2) small molecule antagonists, cell-based qHTS assay (AID 1963595; active = well fitted inhibition curve with a large enough effect in the signal ratio in the repeat runs, with a control signal flat; the % refers to the signal ratio). The procedure, abridged:
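HEK293 cells stably expressing DRD2, preincubated with 0.1 mM Ro20-1724 and compounds 10 min, were stimulated with 200 nM NKH477 plus 12 nM quinpirole for 30 min at room temperature; cAMP measured by HTRF (665/620 nm).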

Assay [19] is described as follows: G protein-coupled receptor (GPCR) small molecule agonists, calcium flux assay: HEK293 wild type cell line counter screen (AID 1920065). The procedure, abridged: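 Following 18 h incubation at 37 C/5% CO2, plates got calcium dye for 1 h; compounds, ATP or DMSO were then pinned in and fluorescence followed kinetically (480/540 nm).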
Assay [20] is described as follows: p53 small molecule agonists, cell-based qHTS assay with human liver microsomes (AID 1963577). An outline of the steps: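 p53RE-bla cells, 4,000/well, compound added after 5 h, with human liver microsomes 0.5 mg/mL and NADPH 0.5 mg/mL final; 16 h at 37 C, then LiveBLAzer 2 h RT, fluorescence.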

Muscarinic acetylcholine receptor M1 (Homo sapiens), sequence (P11229 whole entry, looked up): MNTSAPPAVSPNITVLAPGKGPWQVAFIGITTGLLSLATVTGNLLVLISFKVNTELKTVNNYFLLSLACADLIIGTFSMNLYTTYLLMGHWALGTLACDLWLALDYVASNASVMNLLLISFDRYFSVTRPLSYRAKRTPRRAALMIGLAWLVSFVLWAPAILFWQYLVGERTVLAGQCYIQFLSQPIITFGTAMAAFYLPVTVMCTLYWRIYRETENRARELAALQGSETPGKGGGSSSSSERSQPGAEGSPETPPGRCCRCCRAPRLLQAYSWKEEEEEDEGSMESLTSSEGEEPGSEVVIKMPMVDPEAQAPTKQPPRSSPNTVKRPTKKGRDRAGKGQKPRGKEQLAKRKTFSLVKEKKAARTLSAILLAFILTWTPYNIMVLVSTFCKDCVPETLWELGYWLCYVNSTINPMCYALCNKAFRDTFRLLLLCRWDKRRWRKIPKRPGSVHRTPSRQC
5-hydroxytryptamine receptor 2A (Homo sapiens), sequence (P28223 whole entry, looked up): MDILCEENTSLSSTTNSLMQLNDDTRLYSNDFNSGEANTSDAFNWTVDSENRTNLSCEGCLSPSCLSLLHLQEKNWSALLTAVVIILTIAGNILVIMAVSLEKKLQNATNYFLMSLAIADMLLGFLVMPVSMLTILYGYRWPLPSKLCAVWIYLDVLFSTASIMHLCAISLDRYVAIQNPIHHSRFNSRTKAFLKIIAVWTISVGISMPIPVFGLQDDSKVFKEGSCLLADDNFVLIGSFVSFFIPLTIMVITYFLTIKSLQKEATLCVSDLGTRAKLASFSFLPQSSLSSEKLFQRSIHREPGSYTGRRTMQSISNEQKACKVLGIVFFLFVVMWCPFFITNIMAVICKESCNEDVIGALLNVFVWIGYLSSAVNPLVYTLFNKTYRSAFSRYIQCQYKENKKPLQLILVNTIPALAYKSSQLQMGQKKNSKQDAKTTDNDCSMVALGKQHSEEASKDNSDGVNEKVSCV
D(2) dopamine receptor (Homo sapiens), sequence (P14416 whole entry, looked up): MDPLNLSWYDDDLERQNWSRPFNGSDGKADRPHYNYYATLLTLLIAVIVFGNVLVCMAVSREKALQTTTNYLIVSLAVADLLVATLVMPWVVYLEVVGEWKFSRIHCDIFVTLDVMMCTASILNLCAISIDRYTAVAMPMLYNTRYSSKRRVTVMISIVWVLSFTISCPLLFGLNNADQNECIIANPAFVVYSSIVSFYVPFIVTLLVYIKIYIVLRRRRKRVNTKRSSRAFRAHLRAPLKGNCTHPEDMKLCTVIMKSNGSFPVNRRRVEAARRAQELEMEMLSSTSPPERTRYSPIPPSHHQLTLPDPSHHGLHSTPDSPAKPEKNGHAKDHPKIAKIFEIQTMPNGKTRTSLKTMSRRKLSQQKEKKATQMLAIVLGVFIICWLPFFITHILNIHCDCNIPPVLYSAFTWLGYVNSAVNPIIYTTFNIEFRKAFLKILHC
KiSS-1 receptor (Homo sapiens), sequence (Q969F8 whole entry, looked up): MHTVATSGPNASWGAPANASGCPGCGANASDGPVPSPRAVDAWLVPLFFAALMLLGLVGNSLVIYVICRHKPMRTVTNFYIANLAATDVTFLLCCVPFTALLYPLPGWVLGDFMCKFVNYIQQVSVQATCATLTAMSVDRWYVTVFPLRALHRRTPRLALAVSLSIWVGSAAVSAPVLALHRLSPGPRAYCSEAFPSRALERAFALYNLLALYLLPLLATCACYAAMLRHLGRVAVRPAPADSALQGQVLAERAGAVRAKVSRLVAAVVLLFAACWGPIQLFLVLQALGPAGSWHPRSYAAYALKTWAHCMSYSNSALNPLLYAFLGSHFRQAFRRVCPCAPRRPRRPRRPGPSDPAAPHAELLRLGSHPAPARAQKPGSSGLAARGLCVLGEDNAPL

In the case of `CCNc1nc(NCC)nc(SC)n1`, the Potency entry in assay [1], in assay [2], in assay [3], in assay [4], in assay [5] and in [6] was “inactive” throughout. The Potency result in [7], in assay [8], in assay [9], in assay [10], in assay [11] and in assay [12] was “inactive” each time. Also, the Potency result in assay [13], in [14], in [15], in assay [16], in [17] and in assay [18] was “inactive” throughout.
`O=P(O)(Oc1ccccc1)Oc1ccccc1`: the Potency result in assay [1], in [2], in assay [3], in assay [19], in assay [20] and in assay [5] was “inactive” in each case. The Potency result in [6], in assay [7], in assay [8], in [9], in [10] and in assay [11] was “inactive” throughout. Moreover, the Potency entry in assay [12], in [13], in assay [14], in assay [15], in assay [16] and in assay [17] was “inactive” throughout. Besides, the Potency entry in assay [18] was “inactive”.
In the case of `CC(Cl)Cl`, the Potency entry in assay [1], in [3], in [19], in assay [20], in assay [5] and in [6] was “inactive” in each case. For the same molecule, the Potency result in assay [7], in assay [8], in [9], in [10], in assay [11] and in assay [12] was “inactive” each time. Also, the Potency result in assay [13], in assay [14], in [15], in [16], in assay [17] and in [18] was “inactive” each time. Further, the Potency in assay [2] was 5.84 µM (active).
For the molecule `CC(C)OS(C)(=O)=O`, the Potency entry in assay [1], in assay [2], in assay [3], in assay [19], in assay [20] and in [5] was “inactive” each time. The Potency result in assay [6], in assay [7], in assay [9], in assay [10], in assay [11] and in assay [12] was “inactive” in each case. The Potency entry in [13], in assay [14] and in assay [15] was “inactive” throughout.
With `CC(C)NC(=O)N1CC(=O)N(c2cc(Cl)cc(Cl)c2)C1=O`, the Potency result in assay [1], in [2], in assay [3], in [19], in [20] and in assay [5] was “inactive” in each case. The Potency result in assay [6], in assay [7], in [8], in [9], in assay [10] and in assay [12] was “inactive” in each case. Moreover, the Potency result in assay [13], in assay [15], in assay [16] and in assay [18] was “inactive” each time.
Turning to `N[C@@H](Cc1ccc(N(CCCl)CCCl)cc1)C(=O)O`, the Potency entry in assay [1], in [2], in assay [3], in assay [19], in assay [20] and in [5] was “inactive” in each case. The Potency result in assay [6], in assay [7], in [8], in assay [14], in assay [15] and in [16] was “inactive” each time. Further, the Potency entry in assay [17] and in assay [18] was “inactive” each time.
Take `CC[N+]1(CC)CCC(OC(=O)C(O)(c2ccccc2)c2ccccc2)C1` (stereo not given): the Potency entry in [1], in assay [2], in [3], in [19], in assay [20] and in assay [5] was “inactive” each time. In addition, the Potency result in assay [6], in assay [7], in assay [8], in assay [10], in [11] and in [13] was “inactive” throughout. Further, the Potency result in assay [14], in assay [15], in assay [16], in [17] and in assay [18] was “inactive” in each case. The Potency in [12] was 0.0023 µM (active).
Take `CCOC(=O)c1ccccc1N`: the Potency entry in [1], in assay [2], in assay [3], in [19], in assay [6] and in assay [7] was “inactive” in each case. For the same molecule, the Potency result in assay [8], in assay [10], in [11], in assay [12], in assay [13] and in assay [14] was “inactive” throughout. Moreover, the Potency entry in assay [15], in assay [16], in [17] and in assay [18] was “inactive” throughout.
